Experimental data taken from PubChem BioAssay (Tox21).
Inconclusive results are not listed. Calls of active or inactive are those of the source. Unless noted, calls follow the shape of the full dose curve.

Tests used:
[1] = qHTS assay to identify small molecule agonists of the peroxisome proliferator-activated receptor delta (PPARd) signaling pathway - cell viability counter screen (AID 743211; active = well fitted curve in the direction sought with a large enough effect in the repeat runs; an effect the other way counts as inactive or inconclusive; also: nearly all actives have a fitted effect of over 55% in size)
Summary of the method: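 Multiplexed format: after the 2 h room-temperature LiveBLAzer B/G FRET step, CellTiter-Glo was added to the same wells. Luminescence after 30 min gave cell viability; compound exposure was 17 h at 37C.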

[2] = qHTS assay to identify small molecule antagonists of the peroxisome proliferator-activated receptor delta (PPARd) signaling pathway - cell viability counter screen (AID 743213; active = well fitted curve in the direction sought with a large enough effect in the repeat runs; an effect the other way counts as inactive or inconclusive; also: nearly all actives have a fitted effect of over 50% in size)
Summary of the method: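 HEK293H PPARd UAS-bla cells, 5 h pre-incubation, compound + L165041 300 nM final, 17 h 37 C; B/G FRET substrate 2 h RT; then CellTiter-Glo 30 min RT, luminescence.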

[3] = qHTS assay to identify small molecule antagonists of the farnesoid-X-receptor (FXR) signaling pathway - cell viability counter screen (AID 743221; active = well fitted cell-killing curve with a large enough effect in the repeat runs, not every such curve was filed as active; also: nearly all actives have a fitted effect of over 50% in size)
Summary of the method: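 CellTiter-Glo, 30 min RT, luminescence; same wells as the LiveBLAzer FRET read. Cells: FXR-UAS-bla HEK 293T. Treatment: compound with chenodeoxycholic acid 50 uM final, 16 h at 37 C.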

[4] = target: Vitamin D3 receptor (Homo sapiens) (UniProt P11473); assay: qHTS assay to identify small molecule agonists of the vitamin D receptor (VDR) signaling pathway (AID 743222)
Chain of Vitamin D3 receptor (Homo sapiens) (P11473 whole entry, looked up): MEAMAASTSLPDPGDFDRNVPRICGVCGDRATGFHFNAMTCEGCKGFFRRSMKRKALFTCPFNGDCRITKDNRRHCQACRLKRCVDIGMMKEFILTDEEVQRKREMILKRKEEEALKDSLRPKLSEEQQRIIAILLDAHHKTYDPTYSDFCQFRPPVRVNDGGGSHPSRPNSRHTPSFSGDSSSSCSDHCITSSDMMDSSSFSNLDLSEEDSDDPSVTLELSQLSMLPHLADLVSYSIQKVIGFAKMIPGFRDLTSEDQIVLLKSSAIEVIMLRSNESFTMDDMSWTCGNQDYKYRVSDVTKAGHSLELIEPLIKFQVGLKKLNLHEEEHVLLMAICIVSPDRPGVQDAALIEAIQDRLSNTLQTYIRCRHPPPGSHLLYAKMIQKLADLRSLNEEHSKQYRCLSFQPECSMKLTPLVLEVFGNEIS
Summary of the method: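 Following 4 h attachment at 37C, VDR-bla cells (2,000 per well) received DMSO-dissolved compounds or controls. After 16 h incubation, LiveBLAzer B/G FRET substrate was added and fluorescence read 2 h later at room temperature.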

[5] = qHTS assay to identify small molecule agonists of the vitamin D receptor (VDR) signaling pathway - cell viability counter screen (AID 743224; active = well fitted curve in the direction sought with a large enough effect in the repeat runs; an effect the other way counts as inactive or inconclusive; also: nearly all actives have a fitted effect of over 50% in size; also: potency is read from the fitted curve at half-maximal effect)
Summary of the method: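 In parallel with the bla FRET readout, cytotoxicity toward VDR-bla cells after 16 h compound exposure was assessed by CellTiter-Glo, with luminescence recorded after a 30 min room-temperature incubation.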

[6] = qHTS assay to identify small molecule antagonists of the vitamin D receptor (VDR) signaling pathway - cell viability counter screen (AID 743225; active = well fitted curve in the direction sought with a large enough effect in the repeat runs; an effect the other way counts as inactive or inconclusive; also: nearly all actives have a fitted effect of over 50% in size)
Summary of the method: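 Cytotoxicity toward the VDR-bla HEK 293T line was scored by ATP-based CellTiter-Glo luminescence, read in the wells already used for the beta-lactamase readout after 16 h compound treatment under 3 nM 1-alpha,25-dihydroxyvitamin D3 stimulation.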

[7] = qHTS assay to identify small molecule agonists of the NFkB signaling pathway (AID 1159509; active = well fitted curve in the direction sought with a large enough effect in the signal ratio in the repeat runs, not every such curve was filed as active; the % refers to the signal ratio; also: series mostly up to about 61 µM)
Summary of the method: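 Pathway activation was measured in ME-180 cells stably expressing beta-lactamase under NF-kB response element control. Substrate cleavage was read as the 460/530 nm emission shift after 5 hr compound incubation.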

[8] = qHTS assay to identify small molecule agonists of the NFkB signaling pathway - cell viability counter screen (AID 1159515); also: series mostly up to about 61 µM; nearly all actives have a fitted effect of over 55% in size
Summary of the method: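 Plate 2,000 NFkB-bla ME-180 cells/well; incubate overnight. Add compounds, 5 hr at 37 C. Add FRET substrate, 1.5 hr RT. Add CellTiter-Glo, 30 min RT; read luminescence.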

[9] = qHTS assay to identify small molecule agonists of the endoplasmic reticulum stress response signaling pathway (AID 1159516; active = well fitted activation curve with a large enough effect in the signal ratio in the repeat runs, not every such curve was filed as active; the % refers to the signal ratio)
Summary of the method: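 Beta-lactamase expression from the ER stress response element in HeLa reporter cells is quantified with the LiveBLAzer B/G FRET substrate, read at 405 nm excitation after 2 hr at room temperature, following 5 hr compound treatment at 37 C.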

[10] = qHTS assay to identify small molecule agonists of the endoplasmic reticulum stress response signaling pathway - cell viability counter screen (AID 1159517)
Summary of the method: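 In parallel with the ESRE reporter read, cytotoxicity was scored by CellTiter-Glo luminescence (30 min, room temperature) on HeLa ESRE-bla cells dosed for 5 hr.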

[11] = qHTS assay to identify small molecule antagonists of the retinoid-related orphan receptor gamma (ROR-gamma) signaling pathway - cell viability counter screen (AID 1159520; active = well fitted curve in the direction sought with a large enough effect in the repeat runs; an effect the other way counts as inactive or inconclusive; also: nearly all actives have a fitted effect of over 50% in size)
Summary of the method: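 Tet-on ROR gamma CHO cells were given compounds for 2 hr, then doxycycline hyclate at 1 uM final, and incubated 16 hr at 37 C. Viability was measured as ATP content by CellTiter-Glo luminescence.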

[12] = qHTS assay to identify small molecule agonists of the AP-1 signaling pathway - cell viability counter screen (AID 1159525); also: nearly all actives have a fitted effect of over 55% in size
Summary of the method: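 Same-well cytotoxicity counter screen of the Tox21 10K library in ME-180 cells. The readout is ATP-dependent luminescence after 5 h compound treatment. Data are normalised to DMSO and tetra n-octyl ammonium bromide controls.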

[13] = qHTS assay to identify small molecule agonists of the AP-1 signaling pathway (AID 1159526)
[14] = target: Peroxisome proliferator-activated receptor delta (Homo sapiens) (UniProt Q03181); assay: qHTS assay to identify small molecule agonists of the peroxisome proliferator-activated receptor delta (PPARd) signaling pathway (AID 743212)
Chain of Peroxisome proliferator-activated receptor delta (Homo sapiens) (Q03181 whole entry, looked up): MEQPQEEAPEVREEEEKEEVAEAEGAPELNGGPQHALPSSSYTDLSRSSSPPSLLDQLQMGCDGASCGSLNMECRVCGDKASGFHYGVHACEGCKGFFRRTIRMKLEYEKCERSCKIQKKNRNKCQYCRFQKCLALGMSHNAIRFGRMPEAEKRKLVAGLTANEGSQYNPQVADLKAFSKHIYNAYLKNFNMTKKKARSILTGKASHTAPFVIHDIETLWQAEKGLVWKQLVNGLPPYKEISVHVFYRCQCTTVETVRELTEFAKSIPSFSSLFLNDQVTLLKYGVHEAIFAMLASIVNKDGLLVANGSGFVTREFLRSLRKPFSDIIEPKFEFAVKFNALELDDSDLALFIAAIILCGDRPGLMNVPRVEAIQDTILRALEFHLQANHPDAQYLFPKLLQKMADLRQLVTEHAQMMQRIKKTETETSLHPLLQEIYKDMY
Summary of the method: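 Tox21 library screened in GeneBLAzer PPARd UAS-bla HEK293H cells. After compound treatment at 37 C, a FRET-based beta-lactamase substrate was applied for 2 h and fluorescence recorded.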

[15] = target: Peroxisome proliferator-activated receptor delta (Homo sapiens) (UniProt Q03181); assay: qHTS assay to identify small molecule antagonists of the peroxisome proliferator-activated receptor delta (PPARd) signaling pathway (AID 743215; active = well fitted inhibition curve with a large enough effect in the signal ratio in the repeat runs, not every such curve was filed as active; the % refers to the signal ratio;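 also: cells stimulated with agonist L165041 at 300 nM final during compound exposure; series mostly up to about 62 µM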)
Summary of the method: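 Fluorescence from cleaved LiveBLAzer B/G FRET substrate (2 h, room temperature) reports PPARd-driven beta-lactamase in HEK293H UAS-bla cells. Cells had been treated 17 h at 37 C with compound plus 300 nM final L165041.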

[16] = target: Bile acid receptor (Homo sapiens) (UniProt Q96RI1); assay: qHTS assay to identify small molecule antagonists of the farnesoid-X-receptor (FXR) signaling pathway (AID 743217; active = well fitted inhibition curve with a large enough effect in the signal ratio in the repeat runs, not every such curve was filed as active; the % refers to the signal ratio; also: potency is read from the fitted curve at half-maximal effect)
Chain of Bile acid receptor (Homo sapiens) (Q96RI1 whole entry, looked up): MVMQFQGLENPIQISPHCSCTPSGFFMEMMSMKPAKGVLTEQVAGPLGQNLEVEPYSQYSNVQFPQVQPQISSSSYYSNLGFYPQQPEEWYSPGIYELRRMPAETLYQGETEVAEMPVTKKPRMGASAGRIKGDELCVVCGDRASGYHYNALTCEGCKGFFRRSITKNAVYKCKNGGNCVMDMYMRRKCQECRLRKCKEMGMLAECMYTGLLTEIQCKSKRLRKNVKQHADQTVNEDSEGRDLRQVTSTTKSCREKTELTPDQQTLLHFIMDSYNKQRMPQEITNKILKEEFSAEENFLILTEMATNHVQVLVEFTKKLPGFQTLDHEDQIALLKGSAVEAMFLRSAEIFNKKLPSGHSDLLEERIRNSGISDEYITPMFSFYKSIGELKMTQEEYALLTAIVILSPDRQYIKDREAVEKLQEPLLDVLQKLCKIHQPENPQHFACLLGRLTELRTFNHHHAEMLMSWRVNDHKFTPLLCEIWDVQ
Summary of the method: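 FRET fluorescence after 2 h room-temperature LiveBLAzer loading gives the readout. Prior step: FXR-bla HEK 293T cells, seeded and incubated 5 h, received test compounds plus 50 uM final CDCA for 16 h at 37 °C.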

[17] = qHTS assay to identify small molecule agonists of the farnesoid-X-receptor (FXR) signaling pathway - cell viability counter screen (AID 743218; active = well fitted curve in the direction sought with a large enough effect in the repeat runs; an effect the other way counts as inactive or inconclusive; also: nearly all actives have a fitted effect of over 45% in size)
Summary of the method: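 Readout: CellTiter-Glo luminescence, 30 min RT, multiplexed after the FXR-bla FRET reading. HEK 293T FXR-UAS-bla cells received compound 5 h post-plating and were incubated 16 h at 37 C.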

[18] = target: Bile acid receptor (Homo sapiens) (UniProt Q96RI1); assay: qHTS assay to identify small molecule agonists of the farnesoid-X-receptor (FXR) signaling pathway (AID 743220; active = well fitted activation curve with a large enough effect in the signal ratio in the repeat runs, not every such curve was filed as active; the % refers to the signal ratio)
Summary of the method: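 FXR-UAS-bla HEK 293T cells carrying a UAS-driven beta-lactamase reporter were plated for 5 h at 37C/5% CO2, then exposed to DMSO-dissolved Tox21 10K compounds for 16 h at 37C. A LiveBLAzer B/G FRET substrate was loaded for 2 h at room temperature before fluorescence reading.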

[19] = target: Vitamin D3 receptor (Homo sapiens) (UniProt P11473); assay: qHTS assay to identify small molecule antagonists of the vitamin D receptor (VDR) signaling pathway (AID 743223; active = well fitted inhibition curve with a large enough effect in the signal ratio in the repeat runs, not every such curve was filed as active; the % refers to the signal ratio)
Summary of the method: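 After VDR-bla cells are plated and left 4 h at 37C, DMSO-dissolved compounds and 3 nM (final) calcitriol agonist are added. Incubation continues 16 h at 37C; FRET beta-lactamase substrate then develops 2 h at room temperature.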

Measured: Potency

O=C(C(=O)c1ccccc1)c1ccccc1
not listed: [14] | [15] | [16] | [17] | [18] | [19]
inactive: all other assays above

CC(=O)Oc1ccc2c(c1)CC[C@@H]1[C@@H]2CC[C@]2(C)[C@@H](O)CC[C@@H]12
active: [16] 29.8 µM
not listed: [12]
inactive: all other assays above

CCNC(=O)N1CCN(CCCC(c2ccc(F)cc2)c2ccc(F)cc2)CC1
not listed: [1] | [4] | [5] | [15] | [16] | [18]
inactive: all other assays above

C=CCNc1nc(NCC=C)nc(N2CCN(C(c3ccc(F)cc3)c3ccc(F)cc3)CC2)n1
not listed: [6] | [13] | [17]
inactive: all other assays above

CC(C)OCC1CO1 (centres undefined)
not listed: [12]
inactive: all other assays above

CC(=O)Oc1ccc(C(=C2CCCCC2)c2ccc(OC(C)=O)cc2)cc1
not listed: [1] | [4] | [5] | [15] | [19]
inactive: all other assays above

CCCOCCOCCO
not listed: [4] | [13] | [16] | [18] | [19]
inactive: all other assays above

CCCCCC=CCC=CCCCCCCCC(=O)OCC
active: [5] 29.8 µM
not listed: [1] | [2] | [14]
inactive: all other assays above

CC(C)CCCCCOC(=O)CCCCC(=O)OCCCCCC(C)C
not listed: [1] | [16] | [18]
inactive: all other assays above

CC(C)CCCCCCOC(=O)CCCCC(=O)OCCCCCCC(C)C
not listed: [13] | [14]
inactive: all other assays above

C=CC(C)=CCC=C(C)C
not listed: [3] | [14] | [15] | [16] | [17] | [18]
inactive: all other assays above

CCCC1C(CC)=CC(CC)=CN1c1ccccc1 (centres undefined)
not listed: [1] | [5] | [6] | [19]
inactive: all other assays above

COc1cc2c(cc1OC)-c1cc(=Nc3c(C)cc(C)cc3C)n(C)c(=O)n1CC2
not listed: [1] | [2] | [4] | [5] | [14] | [15] | [16] | [18]
inactive: all other assays above
